Hits are enriched below; roughly 3.4% of the tested compounds scored in any of these assays.
MITF TRPM1 inh = inhibitors of MITF-driven TRPM1 promoter in melanoma cells; SK-MEL-5 TRPM1 promoter luciferase, 24 h; inhibition, % at 12.5 µM; 330,000 compounds, 0.83% hits; AID 488899;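 active = mean inhibition across replicates of 60% or more, whatever share of single replicates reaches that level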
HIF-2a inh = HIF-2a inhibition; inhibition, % at 18.8 µM; 786-0 RCC cells HIF-2a reporter, luciferase luminescence, overnight; 360,000 compounds, 0.72% hits;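 active = inhibition of the luminescence signal of 40% or more relative to plate controls, in a single-dose primary screen at 18.75 µM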
EBV LMP1 NFkB = inhibitors of Epstein-Barr LMP1-induced NF-kappaB reporter. LMP1-induced NF-kappaB luciferase reporter cells, luminescence. inhibition, % at 12.5 µM. 350,000 compounds, 0.69% hits; in the data active = inhibition above about 41%;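 also: 0% = neutral control wells and 100% = reference inhibitor control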
Shn3 3UTR inh = inhibitors of Schnurri-3 3'UTR reporter in osteoblasts. inhibition, % at 12.5 µM. Clone20 osteoblast Shn3 3'UTR firefly luciferase, 24 h. AID 588674. 360,000 compounds, 0.52% hits;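 active = mean inhibition of at least 75% with every replicate also reaching 75%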;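 also: 0% = median of neutral control wells and 100% = pilot-screen positive control compound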
TWEAK Fn14 block = inhibitors of TWEAK-Fn14 interaction signaling; TWEAK-stimulated Fn14 reporter cells, luciferase luminescence, 8 h; inhibition, % at 10 µM; 360,000 compounds, 2% hits; in the data active = inhibition above about 50%
TROY NFkB inh = TROY signaling inhibition | Q293 LMP1-TROYcd NF-kB luciferase reporter, 4 h | inhibition, % at 10 µM | 360,000 compounds, 0.98% hits;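 active = compounds whose plate-normalised and pattern-corrected inhibition of the luciferase reporter signal at the single screening dose is 50% or more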
Numbers without * were called inactive; u = inconclusive; x = not tested or not shown; ! = a repeat was not active.

SMILES | MITF TRPM1 inh | HIF-2a inh | EBV LMP1 NFkB | Shn3 3UTR inh | TWEAK Fn14 block | TROY NFkB inh
CCc1ccc(NC(=O)Nc2ccsc2C(=O)OC)cc1 | -32.5 | -110.4 | -16.2 | -77.4 | 52.9* | 62.7*
COc1ccc(CC2(CO)CCN(S(=O)(=O)c3cccc4cccnc34)CC2)cc1 | 0.1 | -3.7 | 8.5 | 7.3 | 56.0* | 14.4
CC1CC(C)CN(CCCNC(=O)c2cc3c(s2)-c2ccccc2OC3)C1 (stereo unspecified) | -13.5 | -12.2 | -12.3 | 4.2 | -1.8 | -31.1
CCOc1ccc(Br)cc1C1=CC(=O)C[C@H](c2ccc(OC)cc2)C1 | 19.9 | 15.5 | 2.1 | 93.5* | 0.6 | 16.0
CCn1c(SCC(=O)Nc2nc3ccc(C)cc3s2)nc2c(c1=O)SC(C)C2 (stereo unspecified) | 14.1 | -11.9 | 33.7 | x | 92.9* | 19.1
COc1cccc(NC(=O)CSc2nc3c(sc4ccccc43)c(=O)n2CCCN2CCCC2)c1 | 98.2* | -27.8 | -1.4 | -39.2 | -34.3 | -18.1
COc1ccc(NC(=O)Nc2nnc(CC(=O)Nc3ccccc3)s2)cc1 | 3.7 | 1.4 | -2.0 | 0.7 | -26.4 | 4.2
O=C1c2ccccc2C(=O)C1c1nccc2ccccc12 | 55.4 | 2.7 | 23.5 | 0.2 | 96.6* | 55.2*
O=C(NCCc1ccccn1)c1nc(Cn2cc(Br)cn2)no1 | 9.4 | 7.0 | 0.8 | -1.7 | 5.3 | 5.1
Cc1c(C)n(CCc2ccccc2)c2ncnc(NCCO)c12 | -135.4 | -207.7 | -38.1 | -42.7 | 7.8 | -45.7
CCCN1C(=O)S/C(=C\c2ccc(N3CCOCC3)o2)C1=O | -56.6 | -177.9 | -1.5 | 89.2* | 46.6 | -0.6
Nc1ccc(N=Nc2ccccc2)c2cccnc12 | -44.1 | -229.7 | -12.3 | -31.5 | 6.6 | -32.4
Clc1cccc(Cc2c(C3CCCCC3)nc3ccc(Br)cn23)c1 | x | -15.2 | x | -1.7 | 5.5 | 3.0
C=CCn1c(SCC(=O)Nc2sccc2C(N)=O)nc2ccc(Cl)cc2c1=O | 19.7 | 22.9 | -9.8 | 74.7 | 73.5* | 49.0
Cc1ccc(COc2ccsc2C(=O)NNC(N)=S)cc1 | -3.5 | 17.3 | -0.5 | -7.0 | 19.4 | 2.2
Cc1ccc(NS(=O)(=O)c2ccc(C)c(C(=O)Nc3ccc(S(=O)(=O)Nc4onc(C)c4C)cc3)c2)cc1 | 4.2 | 11.5 | -1.4 | 3.0 | 2.5 | 12.1
O=C(NC(NC(=S)Nc1c(Cl)cc(Cl)cc1Cl)C(Cl)(Cl)Cl)OCc1ccccc1 (stereo unspecified) | 9.5 | 18.6 | 11.7 | u | 38.1 | 37.5
O=C(NCC(c1ccco1)N1CCN(c2ccccc2)CC1)C(=O)NC1CC1 (stereo unspecified) | -0.6 | 9.0 | -3.5 | 3.5 | 13.6 | -23.7
COc1cc(OC)c(-c2nc(-c3ccncc3)no2)cc1OC | -3.5 | -5.4 | -4.5 | 3.2 | -16.0 | -10.8
Nc1nccc(SCc2ccc(Cl)cc2Cl)n1 | 5.0 | -34.4 | 5.8 | 42.0 | 57.0* | 18.4
COc1ccc(/C=C\C(=O)NCc2ccc3c(c2)cc(C)n3C)cc1OC | -2.1 | -1.5 | 66.6* | 4.7 | 21.0 | -0.1
CC(=O)c1cccc(NC(=O)COC(=O)COc2c(Cl)cc(Cl)c3ccc(C)nc23)c1 | -3.7 | 13.6 | 3.1 | -3.6 | 63.1* | 28.0
Cc1cc(=O)oc2cc(N3C(=O)CC(Cc4ccccc4)C3=O)ccc12 (stereo unspecified) | -8.6 | 4.6 | -4.1 | -5.5 | 0.5 | 4.0
Cc1ccc(-c2nnc(CSc3nc(C(C)C)nc4sc(C)c(C)c34)o2)cc1 | 8.9 | 8.1 | 5.5 | -3.9 | 82.7* | x
O=C1c2ccc3c4c(ccc(c24)C(=O)N1c1cccc(O)c1)C(=O)N(c1cccc(O)c1)C3=O | 99.9* | 12.9 | 28.2 | x | -11.1 | -2.9
SMILES | MITF TRPM1 inh | HIF-2a inh | EBV LMP1 NFkB | Shn3 3UTR inh | TWEAK Fn14 block | TROY NFkB inh
CC(c1ccccc1)C1C(C#N)=C(N)SC(N)=C1C#N (stereo unspecified) | 5.3 | 7.4 | -1.5 | 2.3 | 0.3 | -9.2
CCc1nc2ccc(C(=O)Nc3ccc4c(c3)OCC(=O)N4)cn2c1N(C)C(=O)Cc1ccccc1 | x | 5.8 | x | 11.8 | -17.2 | 5.5
CCOc1ccc(S(=O)(=O)Nc2ccc(C(=O)N(CC)CC(=O)NCc3cccs3)cc2)cc1 | x | 13.8 | -3.1 | 15.0 | 74.0* | 0.8
COc1ccc(N(CC(=O)Nc2ccccc2C(=O)N2CCCC2)S(=O)(=O)c2ccccc2)cc1 | -9.6 | 12.6 | 63.1* | 15.5 | 5.5 | -11.7
NC(=O)C1CCN(CC(O)COc2ccc(-c3ccccc3)cc2)CC1 (stereo unspecified) | 6.5 | -8.1 | -13.4 | -46.2 | 106.9* | -19.9
Cc1cc2oc(=O)cc(CN3CCN(c4ccc(Cl)c(Cl)c4)CC3)c2cc1Cl | x | 10.8 | x | 18.3 | 14.5 | 0.1
O=C1c2cccc(NCCNCCO)c2C(=O)c2cccc(NCCNCCO)c21 | 80.7* | 78.3* | 9.8 | -28.6 | 17.4 | -6.0
Cc1cc(F)ccc1S(=O)(=O)N(C(=O)c1ccncc1)c1ccc(OC(=O)c2ccncc2)cc1 | 7.9 | 6.4 | -11.9 | 0.7 | 55.5* | 62.2*
O=C(CC1SC(N2CCCC2)=NC1=O)Nc1ccc(C(=O)NCc2ccc(F)cc2)cc1 (stereo unspecified) | 1.5 | -1.2 | -13.2 | 10.4 | -1.3 | -22.9
O=C(Oc1ccc2c(-c3ccccc3)cc(=O)oc2c1)C1CCCCC1 | 8.7 | -42.1 | 4.2 | 1.3 | 10.7 | -20.3
CN(C)c1ccc(C2/C(=C(/O)c3ccc(Br)cc3)C(=O)C(=O)N2C)cc1 (stereo unspecified) | 9.4 | 49.0* | 6.6 | 24.8 | 9.7 | 1.3
COc1cc(CC(NC(C)=O)C(=O)NC2CCN(C(=O)C3CC3)CC2)cc(OC)c1 (stereo unspecified) | 0.9 | 11.4 | 0.5 | -0.4 | 12.5 | 55.0*
CC(=O)OCCCNc1cc(Sc2ccc(C)cc2)c2nonc2c1[N+](=O)[O-] | 37.6 | 12.1 | 10.2 | 95.1* | 80.3* | 63.6*
O=C(Nc1ccc(Cl)c(Cl)c1)Nc1nc(-c2ccccc2)cs1 | 9.6 | -43.2 | 55.8* | 41.0 | 36.6 | 26.1
CN(C(=O)c1ccc(NC(=O)C2CCN(C(=O)OC(C)(C)C)CC2)cc1)C1CCC1 | -3.6 | 15.1 | -4.0 | -11.9 | -19.1 | 1.2
CCCCC(=O)NC(c1ccc(OC)cc1)c1ccc2cccnc2c1O (stereo unspecified) | x | 18.7 | 64.6* | 90.6* | 0.1 | -0.3

Screening data: PubChem, several laboratories
